Assay results: PubChem BioAssay (Tox21)
More than one record can exist for a structure, and the calls need not agree. Active and inactive are the calls of the source. Entries that show only a call come without a potency. Calls follow the shape of the dose curve; as a rule, active = well fitted activation curve with a large enough effect in the repeat runs; inconclusive = weak or mixed curves; inactive = flat fitted curve, though single readings scatter.

test: A CellTox Green Cytotoxicity Assay to monitor cytotoxicity in HEK293 cells - 0 hour (AID 1224869); settings: CellTox Green fluorescence; series mostly up to 76.8 µM; cytotoxicity: at the top concentration; also: nearly all actives have a fitted effect of over 50% in size
From the text: National Center for Advancing Translational Sciences [NCATS]
NIH Chemical Genomics Center [NCGC]
U.S. Environmental Protection Agency [EPA]
National Institutes of Environmental Health Sciences [NIEHS]
National Toxicology Program [NTP]
Cell-based models are critical for drug discovery. Determining the natural cytotoxic effects resulting from test compounds is an essential research activity. A CellTox Green Cytotoxicity Assay to monitor cytotoxicity in real time of continues cell culture during 40 hours of the compound treatment was used to screen Tox21 10K library compounds in Hek293 cells. CellTox Green Cytotoxicity Assay is a nonlytic, homogeneous, biofluorescent method to measure cytotoxicity in cell culture after experimental manipulation. The assay system uses a proprietary asymmetric cyanine dye that is excluded from viable cells but preferentially stains the dead cell's DNA. […] Viable cells produce no appreciable increases in fluorescence. Therefore, the fluorescence signal produced by the binding interaction with dead cell DNA is proportional to cytotoxicity.
The mixture of Hek293 cell suspension and reagents were dispensed at 600cells/6 ul/well in 1536-well tissue culture treated black solid bottom plates using a Multidrop dispenser. After the assay plates were incubated at a 37 C/5% CO2 incubator for 5 hours, 23 nL of compounds dissolved in DMSO, positive and negative controls was transferred to the assay plate by a pintool work station. The plates were incubated at 37 C for 40 hours. The fluorescence intensity were measured at 0h, 8h, 16h, 24h, 32h and 40h time points using ViewLux plate reader during compound treatment.
Potency is read from the fitted curve at half-maximal effect.

Row | SMILES | Potency | cytotoxicity
1 | Cc1cccc(N)c1N | inactive | 
2 | CCCCCCCCC(=O)NCc1ccc(O)c(OC)c1 | inactive | 
3 | COc1ccc(C=O)cc1 | inactive | 
4 | C=CCc1ccc(OC)cc1 | inactive | 
5 | C=CC(=O)OCCO | inactive | 
6 | CC(C)(C)c1ccccc1O | inactive | 
7 | CCC(CC)Nc1c([N+](=O)[O-])cc(C)c(C)c1[N+](=O)[O-] | inactive | 
8 | CCN(CC)C(=O)/C(Cl)=C(\C)OP(=O)(OC)OC | inactive | 
9 | O=[N+]([O-])c1ccc(O)c([N+](=O)[O-])c1 |  | -0.439% (inactive)
10 | Cc1c(COC(=O)[C@@H]2[C@H](/C=C(\Cl)C(F)(F)F)C2(C)C)cccc1-c1ccccc1 | inactive | 
11 | Brc1ccc(Oc2cc(Br)c(Br)cc2Br)c(Br)c1 | inactive | 
12 | Cc1ccccc1[N+](=O)[O-] | inactive | 
13 | C=CCN(CC=C)C(=O)C(Cl)Cl | inactive | 
14 | CCC(C)c1cc([N+](=O)[O-])cc([N+](=O)[O-])c1O (stereo not given) | inactive | 
15 | ClC1C(Cl)C(Cl)C(Cl)C(Cl)C1Cl (stereo not given) | inactive | 
16 | O=C(CCl)c1ccccc1 | inactive | 
17 | NC(=S)Nc1ccccc1 | 49.8 µM (active) and inactive | 
18 | C=CCc1ccc2c(c1)OCO2 | inactive | 
19 | O=Cc1ccco1 | inactive | 
20 | C#CCOS(=O)OC1CCCCC1Oc1ccc(C(C)(C)C)cc1 (stereo not given) | inactive | 

Row | SMILES | Potency | cytotoxicity
21 | CCCCN(CCCC)N=O | inactive | 
22 | CCCCCCCCCCCOC(=O)c1ccccc1C(=O)OCCCCCCCCCCC | inactive | 
23 | CCOc1cc(C=O)ccc1O | inactive | 
24 | CC(C)Oc1cc(-n2nc(C(C)(C)C)oc2=O)c(Cl)cc1Cl |  | 0.393% (inactive)
25 | Nc1ccncc1 | inactive | 
26 | Oc1ccc(-c2ccccc2)cc1 | inactive | 
27 | O=C(O)C(F)(F)C(F)(F)C(F)(F)C(F)(F)C(F)(F)C(F)(F)C(F)(F)F | inactive | 
28 | CN(C)c1ccc(C(=O)c2ccc(N(C)C)cc2)cc1 | inactive | 
29 | N#CC(Br)Br | inactive | 
30 | N[C@@H](Cc1ccc(N(CCCl)CCCl)cc1)C(=O)O | inactive | 
31 | CCOc1cc(Oc2ccc(C(F)(F)F)cc2Cl)ccc1[N+](=O)[O-] | inactive | 
32 | Clc1nc(Cl)nc(Cl)n1 | inactive | 
33 | CCCCCc1cc(O)cc(O)c1 | inactive | 
34 | Cc1ccc(OP(=O)(Oc2ccc(C)cc2)Oc2ccc(C)cc2)cc1 | inactive | 
35 | CCC(C)c1ccc(O)cc1 (stereo not given) | inactive | 
36 | Nc1ccc(-c2ccccc2)cc1 | inactive | 
37 | Nc1c(Cl)cc([N+](=O)[O-])cc1Cl | inactive | 
38 | COc1ccc(C(CN(C)C)C2(O)CCCCC2)cc1 (stereo not given) | inactive | 
39 | CC(C)C(=O)OCC(C)(C)C(OC(=O)C(C)C)C(C)C (stereo not given) | inactive | 
40 | C=C(C)[C@H]1Cc2c(ccc3c2O[C@@H]2COc4cc(OC)c(OC)cc4[C@@H]2C3=O)O1 | inactive | 
